# KCC2 mod: KCC2 (human) Cl- transport modulation; Q9H2X9; B-score of Tl+ flux slope (higher = more flux/activation; lower = inhibition) at 10 µM; AID 1456; hit rate 2.2% among 190,000; KCC2 cells, thallium flux FluoZin-2 fluorescence;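 active = thallium flux slope and its plate-corrected score both differing from the plate sample mean at a set confidence after two filtering rounds, in either direction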;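 also: slope of fluorescence scaled to starting intensity during 10 to 20 s after thallium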
# Lmaj promast: Leishmania major promastigote growth inhibition | inhibition, % at 10 µM | Leishmania major promastigotes, resazurin fluorescence viability | hit rate 9% among 200,000 | AID 1063; in the data active = inhibition above about 50%;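 also: promastigotes grown with compound for 44 hours at 28 °C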
# WT yeast gro inh: growth inhibition of WT yeast, mitochondrial fusion screen; mitochondrial fusion phenotypic screen, WT strain; inhibition, % at 10 µM; hit rate 2.1% among 190,000; AID 1362; in the data active = inhibition above about 58%; tested in S. cerevisiae
# Calpain2 inh: inhibitors of pig calpain II; inhibition, % at 16 µM; hit rate 0.37% among 220,000; purified calpain II, fluorogenic peptide substrate, 30 min;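 active = inhibition above about 50%, limit read from the data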
# ROMK mod: human ROMK K+ channel modulation, primary screen; P48048; Tet-inducible ROMK, thallium flux fluorescence; actives lie on both sides; AID 1918; hit rate 2% among 130,000; B-score at 10 µM;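 active = signal ratio slope over the read window, or its plate-corrected B-score, at least 3 SD from the plate mean, either direction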;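 also: B-score of the F/F0 ratio slope over 7 to 12 s after thallium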
# Target sequence (P48048 whole entry, looked up): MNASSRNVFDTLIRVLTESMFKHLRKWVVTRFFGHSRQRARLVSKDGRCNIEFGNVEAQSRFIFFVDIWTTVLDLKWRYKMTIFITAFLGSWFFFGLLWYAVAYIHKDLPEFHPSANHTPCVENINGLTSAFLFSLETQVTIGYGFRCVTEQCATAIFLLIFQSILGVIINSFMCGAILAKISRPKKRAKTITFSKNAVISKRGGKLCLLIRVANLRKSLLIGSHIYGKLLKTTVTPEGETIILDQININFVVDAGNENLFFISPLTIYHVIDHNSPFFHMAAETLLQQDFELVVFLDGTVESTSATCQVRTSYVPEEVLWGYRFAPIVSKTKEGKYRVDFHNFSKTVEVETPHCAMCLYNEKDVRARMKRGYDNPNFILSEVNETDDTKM
# ROMK retest: confirmation of human ROMK potassium channel modulators | shares compounds with ROMK mod | ROMK thallium flux, fluorescence ratio; stronger effect = lower value | normalized thallium flux (F/F0 slope) at 10 µM | hit rate 54% among 3,000;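 active = Flux at 10 µM at least 3 SD below or above vehicle control mean in one or both replicates; inconclusive = no clear call, values can overlap the other calls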
# A number is an active result; – = inactive; ? = inconclusive; · = no result shown. Sampled rows, rich in hits. Any-hit rate of the full collection: about 12%.
SMILES,KCC2 mod,Lmaj promast,WT yeast gro inh,Calpain2 inh,ROMK mod,ROMK retest
N#Cc1ccc(-c2cn(-c3ccccc3)c3[n+]2CCCS3)cc1,–,–,–,–,–,·
CC1(c2ccccc2)CC(C)(C)N(C(=O)C2CCCO2)c2ccccc21 (centres undefined),–,87.0,–,–,-3.58,0.0579
O=C(COC(=O)c1cnccn1)NCc1ccc(Cl)cc1,–,–,–,–,–,·
Cc1oc2c(c1C(=O)c1ccccc1)C(=O)C(=O)c1ccccc1-2,–,100,–,–,·,?
O=C(c1ccc(Cn2c(=O)[nH]c3ccsc3c2=O)cc1)N1CCN(c2ccccc2)CC1,–,–,–,–,–,·
O=C(N/N=C/c1ccc2cccnc2c1)c1ccco1,–,–,–,–,–,·
N#C/C(=C/c1ccccc1[N+](=O)[O-])C(=O)NCc1ccco1,–,–,–,–,-2.4,0.045
CCOC(=O)N1CCN(c2nc(-c3ccc(F)cc3)cs2)CC1,–,–,–,–,-2.6,?
CCCN1CCN(CCCNC(=S)Nc2ccc(F)cc2)CC1,–,–,–,–,·,·
CN(C)S(=O)(=O)c1cccc(-c2nnc(SCc3ccc4c(c3)OCCO4)o2)c1,–,–,–,–,·,·
Cc1cc(C)nc(SCc2nnc(SCC(=O)Nc3ccc(Cl)c(C(F)(F)F)c3)o2)n1,–,–,–,–,-3.94,0.0643
COc1cc(OC)cc(-c2nc3ccccc3c(=O)o2)c1,–,–,–,–,·,·
CNC(=S)NC1CC2CCCC(C1)N2Cc1ccco1 (centres undefined),·,–,–,–,·,·
N=c1c2c(-c3ccccc3)c(-c3ccccc3)n(Cc3ccco3)c2ncn1CCCN1CCOCC1,–,100,–,–,-2.8,0.049
O=S(=O)(Nc1ccc(Cl)cc1)c1ccc(N2CCOCC2)c(NC(=S)NCCN2CCOCC2)c1,–,–,–,–,–,·
O=C(c1ccc(Cn2c(=S)[nH]c3cc4c(cc3c2=O)OCO4)cc1)N1CCN(c2ccccc2)CC1,–,–,–,–,–,·
CCCNC(=S)Nc1cccc(C(F)(F)F)c1,–,71.3,–,–,–,?
O=C(Nc1cnc2ccccc2c1)c1cccc(-n2cnnn2)c1,–,–,–,–,·,0.06
CCCCCCCCOC(=O)c1c(CSC(=N)N)n(C)c2cc(Br)c(OC(C)=O)cc12,–,·,·,–,·,?
O=C(Cn1nnc(-c2ccccc2)n1)NCc1ccco1,·,–,–,–,–,·
CCC(=O)c1ccc(OCCSc2ncccn2)cc1,–,–,–,–,·,·
COc1cccc(-n2c(SCc3ccccn3)nc3c(c2=O)SCC3)c1,–,–,–,–,1.1,–
COc1ccc(/C=c2\s/c(=C/C(=O)c3ccc(C)cc3)[nH]c2=O)c(OC)c1,–,–,–,–,·,·
CC1(C)SC(=S)N(/N=C/c2ccccc2)C1N(O)C(=O)Nc1ccc([N+](=O)[O-])cc1 (centres undefined),–,–,–,–,·,·
CCn1c(SCC(=O)Nc2nc(-c3ccc(C)cc3)cs2)nnc1-c1ccccc1,–,–,–,–,–,·
SMILES,KCC2 mod,Lmaj promast,WT yeast gro inh,Calpain2 inh,ROMK mod,ROMK retest
COc1ccc(/C=N/NC(=O)c2csc(-n3nc(C)cc3C(F)(F)F)n2)cc1,–,–,–,–,·,–
Cc1ccc(CN(Cc2cc3cc4c(cc3[nH]c2=O)OCCO4)Cc2nnnn2Cc2ccco2)cc1,·,–,–,–,–,·
CC1CCC2C(=O)N(c3ccc(Cc4ccncc4)cc3)C(=O)C2C1 (centres undefined),–,–,–,–,-3.1,?
CC(C)Cn1cnc2c(c(-c3ccccc3)c(-c3ccccc3)n2Cc2ccco2)c1=N,·,100,–,–,-4.3,0.044
C=CCC(CC(O)COCCC)C(=O)NNC(=S)Nc1ccccc1 (centres undefined),–,·,·,–,–,·
O=C(Cc1ccccc1)NCc1cccnc1,–,–,–,–,–,·
COc1ccccc1NS(=O)(=O)c1cccc(N=C2N=C(N)c3ccccc32)c1,–,–,–,–,·,–
CC(C)(C)NC(=O)COC(=O)c1snc(C(=O)NC2CCCCC2)c1N,–,–,–,–,-3.8,–
Cc1ccc(-c2cc(-c3cccc(F)c3)n[nH]2)c(O)c1,–,–,–,–,·,·
Cc1ccccc1CN1C(=O)C2(OCCCO2)c2ccccc21,–,–,–,–,·,·
O=C(Oc1ccc(=O)n(-c2ccccc2)n1)c1ccc(F)cc1,·,–,–,–,-3.8,0.053
COc1ccc(OC)c(-n2c(-c3ccc(O)cc3O)n[nH]c2=S)c1,·,·,·,–,·,·
N#CCC(=O)Nc1ccc(C(=O)OCC(=O)N(Cc2ccccc2)C2CCS(=O)(=O)C2)cc1 (centres undefined),–,–,–,–,–,·
O=C(/C=C/c1ccc(F)cc1)N1CCN(S(=O)(=O)/C=C/c2ccccc2)CC1,–,–,–,–,3,–
Cn1nc2c3ccccc3n(Cc3ccc(F)cc3)c2nc1=S,–,·,·,–,–,·
C=CCn1c(COc2ccc(Cl)cc2)nnc1SCc1ccc(C#N)cc1,–,57.7,–,–,·,?
c1ccc(-n2cc(CNCCc3cscn3)c(-c3ccc4c(c3)OCO4)n2)cc1,–,–,–,–,-3.1,0.0504
O=C1N=C(N2CCOCC2)S/C1=C\c1ccc(-c2ccccc2Cl)o1,–,–,–,–,·,0.052
O=C(NC1CCCC1)C(c1ccc(F)cc1)N(Cc1ccc(F)cc1)C(=O)c1ccn[nH]1 (centres undefined),–,–,–,–,–,·
COc1ccc2cc(C(c3nnnn3Cc3ccc(F)cc3)N3CCCCCC3)c(=O)[nH]c2c1 (centres undefined),–,–,–,–,·,0.056
COc1cc(C(=O)N2CCN(c3ncnc4sc(C)c(C)c34)CC2)cc(OC)c1OC,–,–,–,–,·,–
CC1CCN(c2cc(N)c(Cl)cc2[N+](=O)[O-])CC1,·,–,–,–,·,0.069
CCOC(=O)c1c(O)c2ccccc2n(CC)c1=O,–,–,–,–,–,·
O=C(NC1=NCCS1)NC12CC3CC(CC(C3)C1)C2,–,–,–,–,·,0.066
O=c1c(Cc2ccccc2)c(O)c2cccc3c4c(n1c23)CCCC4,–,·,·,–,3.8,?
SMILES,KCC2 mod,Lmaj promast,WT yeast gro inh,Calpain2 inh,ROMK mod,ROMK retest
COc1ccc(NC2=C(C(C)=O)C(c3ccccc3)C(C(C)=O)C(C)(O)C2)cc1 (centres undefined),–,·,·,–,–,·
Cc1cc(C)n(-c2nc(NCCN(C)C)c3c4c(sc3n2)CCCC4)n1,–,·,·,–,·,?
COCc1nnc(NC(=O)c2ccc(Cl)cc2[N+](=O)[O-])s1,–,–,–,–,–,·
Cc1ccc(NC(=S)NNC(=O)c2ccccc2O)c(C)c1,–,–,–,–,2.9,0.064
COc1ccc(N2CCN(C(=O)COc3ccccc3)CC2)cc1,·,–,–,–,–,·
Cc1ccc(Cl)c2c1=NC(=O)C=2c1[nH]c(=S)[nH]c1O,–,–,–,–,-2.4,0.054
CCC1CCCCN1C(=O)c1sc2nc(C)nc(N(CC)CC)c2c1C (centres undefined),–,–,–,–,-3.7,0.058
CC(=O)Cc1nsc(NC(=O)c2ccc(-c3cccc(Cl)c3)o2)n1,–,–,–,–,4.35,–
Cn1cc(C(=O)c2ccc(Cl)cc2)cc1-c1nc2ccccc2n1C,–,–,–,·,·,·
O=C(NCCSc1ccc(Cl)cc1)c1ccco1,–,–,–,–,–,·
COCCCn1c(=NC(=O)c2ccncc2)c(C#N)cc2c(=O)n3cccc(C)c3nc21,–,–,–,–,·,0.06
